Assay outcomes: PubChem, several laboratories
HSF-1 act: increases HSF-1 driven luciferase reporter signal. hit rate 1.7% among 300,000. AID 504408. activation, % at 9 µM. NIH3T3-HGL HSF-1 luciferase reporter, MG132, 8 h; 100% = twice DMSO control signal;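 active = mean replicate activation of at least 50% with a set share of replicates each reaching 50%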;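 note: 0% = median of the neutral control wells and 100% = twice that signal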
HSF1 inh: HSF1 inhibition | NIH3T3-HGL HSE-luciferase, MG132-induced, luminescence 8 h; active compounds read low | activity change, negative = inhibition, % at 7.5 µM (by protocol) | hit rate 0.77% among 300,000;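 active = more than half of replicate wells show activity change below -50%, luminescence cut by over half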;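 note: luciferase reports HSF-1 transcriptional activity via heat shock element; 0% = median of DMSO wells and -100% = zero luminescence signal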
TLR4-MyD88 BLA: blocks binding of human TLR4 to MyD88. hit rate 0.18% among 200,000. HeLa CL3-4 TLR4/MyD88 BLA complementation, FRET ratio. inhibition, % at 8.4 µM; in the data active = inhibition above about 25%;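 note: 0% = vehicle and 100% = reference inhibitor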
TLR9-MyD88 inh: inhibitors of human TLR9-MyD88 binding | Q9NR96+Q99836 | CHO BLA complementation TLR9-MyD88, CCF4 FRET ratio | hit rate 0.21% among 340,000 | inhibition, % at 4.98 µM;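 active = inhibition above the mean over all tested compounds plus 3 SD, cut at about 21% in these data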;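 note: 0% = DMSO only wells and 100% = clavulanate BLA inhibitor control wells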
NOD2-RIPK2 inh: blocks binding of human NOD2 to RIPK2. hit rate 0.38% among 360,000. O43353. inhibition, % at 4.98 µM. CHO BLA complementation NOD2-RIPK2, CCF4 ratio; in the data active = inhibition above about 21%;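 note: 0% = vehicle only and 100% = reference blocker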
* marks the source's active call; other numbers are inactive results; · = no result given. Hits are enriched below; roughly 2.4% of the tested compounds scored in any of these assays.

SMILES	HSF-1 act	HSF1 inh	TLR4-MyD88 BLA	TLR9-MyD88 inh	NOD2-RIPK2 inh
O=C(NNC(=S)Nc1ccccc1)c1ccc(O)cc1	57*	33	·	-4	9
NC(=O)N/N=C/c1cccc(OCc2ccc(F)cc2)c1	-78	-74*	-9	-2	-8
NC(=O)COc1ccccc1	79*	45	·	-10	-8
Cc1ccccc1Nc1nc(N)nc(COC(=O)c2ccccc2)n1	58*	44	-4	0	-9
Cc1c(NC(=O)c2ccc(NC(=O)C3CC3)cc2)cccc1C(=O)O	-18	-3	·	-7	-6
O=C(CSc1ncnc2ccccc12)c1cccs1	60*	33	1	-3	7
CCOc1ccc2nc(N3C(=O)CNC3=S)sc2c1	62*	27	·	7	0
COc1cc(OC)cc(C(=O)NNc2nc3cc4c(cc3s2)OCO4)c1	23	18	-5	3	9
O=C(O)c1ccc(S(=O)(=O)c2ccc3c(c2)C(=O)N(c2ccc(Br)cc2)C3=O)cc1	9	20	·	7	-6
O=C(COc1ccccc1)N1CCc2ccccc21	48	26	-4	-3	-8
CC12CC(c3ccccc3O1)C(C(=O)NCc1ccccc1)C(=O)N2 (centres undefined)	-76	-71*	1	5	-4
CC(C)(C)Cc1nnc(NC(=O)c2ccc3c(c2)OCO3)s1	58*	26	·	2	-10
CCN(CC(=O)Nc1ccccc1C(F)(F)F)C(=O)CN1C(=O)NC(C)(c2ccc3ccccc3c2)C1=O (centres undefined)	·	·	·	3	13
COc1cc(/C=N/N2CCOCC2)ccc1OCc1ccc(Cl)cc1	80*	34	11	-3	2
Cc1ccc(-c2nnc(SCC(=O)Nc3ccc4c(c3)oc3ccccc34)n2C)c(Cl)c1	57*	14	1	0	6
Nc1c(C(=O)O)sc2nc3c(cc12)CCCC3	-5	0	·	·	4
N/C(=N\OC(=O)c1ccoc1)c1ccc(Br)cc1	69*	30	·	-6	-12
Cc1cc(/C=C(\C#N)C(=O)Nc2ccccc2F)c(C)[nH]1	60*	10	-9	13	-15
CCN1C[C@@H]2[C@@H]3C(=O)N(Cc4ccccc4)C(=O)[C@@H]3[C@](CC)(C1=O)N2C(=O)c1ccccc1	·	·	·	-6	-5
CCOC(=O)c1ccc(NC(=O)Oc2ccccc2)cc1	-63	-51*	-1	5	-4
O=C(CSc1nnc(-c2cccs2)o1)N1CCCc2ccccc21	68*	17	-1	-1	2
Oc1ccc(-c2csc(-c3cccnc3)n2)cc1O	42	26	·	-10	3
CC(C)c1onc(C(=O)N(C)Cc2ccccc2)c1[N+](=O)[O-]	-1	-1	17	5	-10
O=C(Nc1ccon1)c1csc2ccccc12	30	7	-1	2	-15
CC(=O)OC(C)C(=O)NS(=O)(=O)c1ccc(C)cc1 (centres undefined)	71*	38	2	-4	-8
COc1cc2ccccc2cc1C(=O)Nc1ccc(O)cc1	10	3	·	3	-1
CCN(CC)c1ccc(/C=N/NC(=O)C(O)(c2ccccc2)c2ccccc2)o1	281*	164	12	·	·
